Laboratory results taken from PubChem BioAssay AID624354 (Sanford-Burnham Center for Chemical Genomics, 2012).
Out of some 360,000 compounds screened, about 3,800 (1.1%) were called active.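 How the source made its calls: active means compounds causing at least 50% loss of cell viability in the single-dose screen, relative to plate controls; inactive means the rest.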 Only a selection was taken, and actives are over-represented in it overall.

Assay: viability loss with TRAIL in NB7+C8 cells, primary screen, TRAIL sensitizer project, cell-based, ATPlite luminescence (AID 624354)
Conditions: at 10 µM, stronger effect = higher value

Q: With `COc1nnc(-c2ccc(C)c(S(=O)(=O)N(C)C)c2)c2ccccc12` as the compound, how does the inhibition (viability loss, TRAIL sensitization) read?
A: Its inhibition (viability loss, TRAIL sensitization) is -6.56% (inactive).

Q: Which inhibition (viability loss, TRAIL sensitization) does the source give for `COc1ccc(OC)c(Cc2cnc3nc(N)nc(N)c3c2C)c1` here?
A: The inhibition (viability loss, TRAIL sensitization) was 84% (active).

Q: Which inhibition (viability loss, TRAIL sensitization) does the source give for `CN(CC(=O)Nc1cccc(F)c1)C(=O)C1CC(=O)N(CCc2ccccc2)C1` (stereo not given) here?
A: Its inhibition (viability loss, TRAIL sensitization) is 0.466% (inactive).

Q: With `CCOC(=O)CCc1c(C)c2ccc(OCc3nn[nH]n3)c(C)c2oc1=O` as the compound, how does the inhibition (viability loss, TRAIL sensitization) read?
A: The inhibition (viability loss, TRAIL sensitization) was -5.29% (inactive).

Q: Which inhibition (viability loss, TRAIL sensitization) does the source give for `CCOC(=O)c1c(C)oc(C)c(C(=O)OCC)c1=O` here?
A: The inhibition (viability loss, TRAIL sensitization) was -19.5% (inactive).

Q: With `Cc1ccccc1C(OCCN(C)C)C1CCCCC1` (stereo not given) as the compound, how does the inhibition (viability loss, TRAIL sensitization) read?
A: The inhibition (viability loss, TRAIL sensitization) was -0.767% (inactive).

Q: For `Cc1ccnc(NC(=O)CNC(=O)c2ccccc2)c1`, which inhibition (viability loss, TRAIL sensitization) is on record?
A: Its inhibition (viability loss, TRAIL sensitization) is -13.7% (inactive).

Q: With `COc1ccc(-n2nnnc2-c2nc3ccccc3s2)cc1` as the compound, how does the inhibition (viability loss, TRAIL sensitization) read?
A: Its inhibition (viability loss, TRAIL sensitization) is 64.4% (active).

Q: With `N/C(=N\OC(=O)CCC1CCCCC1)c1ccccn1` as the compound, how does the inhibition (viability loss, TRAIL sensitization) read?
A: Its inhibition (viability loss, TRAIL sensitization) is -5.71% (inactive).

Q: Which inhibition (viability loss, TRAIL sensitization) does the source give for `COc1ccc(C(=O)NC(Cc2ccc(OC(=O)c3ccc(OC)cc3)cc2)C(=O)O)cc1` (stereo not given) here?
A: The inhibition (viability loss, TRAIL sensitization) was 7.3% (inactive).

Q: For `Clc1ccc(Nc2ccc3ccccc3n2)cc1`, which inhibition (viability loss, TRAIL sensitization) is on record?
A: Its inhibition (viability loss, TRAIL sensitization) is 22.5% (inactive).

Q: For `CCCOc1ccc(Cc2c(Cl)nc(SC)nc2NC)cc1`, which inhibition (viability loss, TRAIL sensitization) is on record?
A: Its inhibition (viability loss, TRAIL sensitization) is 31.2% (inactive).

Q: For `CNc1cncc(-c2cccc(C(=O)N3CCOCC3)c2)n1`, which inhibition (viability loss, TRAIL sensitization) is on record?
A: The inhibition (viability loss, TRAIL sensitization) was -18.4% (inactive).

Q: Which inhibition (viability loss, TRAIL sensitization) does the source give for `Cc1cn([C@H]2C[C@H](O)[C@@H](CNC(=O)[C@H](N)Cc3cccnc3)O2)c(=O)[nH]c1=O` here?
A: Its inhibition (viability loss, TRAIL sensitization) is -0.759% (inactive).

Q: For `CC(OC(=O)CNC(=O)c1ccco1)C(=O)Nc1ccc(Cl)cn1` (stereo not given), which inhibition (viability loss, TRAIL sensitization) is on record?
A: Its inhibition (viability loss, TRAIL sensitization) is 8.79% (inactive).

Q: Which inhibition (viability loss, TRAIL sensitization) does the source give for `Cc1cccc(NS(=O)(=O)c2cccc(C(=O)NNC(=O)c3ccccc3O)c2)c1` here?
A: The inhibition (viability loss, TRAIL sensitization) was 24.7% (inactive).

Q: Which inhibition (viability loss, TRAIL sensitization) does the source give for `Cc1ccc(C(=O)NNC2=Nc3cc([N+](=O)[O-])ccc3OC2)cc1` here?
A: Its inhibition (viability loss, TRAIL sensitization) is -18% (inactive).

Q: Which inhibition (viability loss, TRAIL sensitization) does the source give for `C=CCOc1ccc(/C=C2\SC(=S)N(CCC(=O)O)C2=O)cc1` here?
A: The inhibition (viability loss, TRAIL sensitization) was 56.9% (active).

Q: With `CN(C(=O)CN1C(=O)/C(=C/c2ccc(Cl)cc2)SC1=S)C1CCS(=O)(=O)C1` (stereo not given) as the compound, how does the inhibition (viability loss, TRAIL sensitization) read?
A: Its inhibition (viability loss, TRAIL sensitization) is 10.1% (inactive).

Q: Which inhibition (viability loss, TRAIL sensitization) does the source give for `Cc1cc(C(=O)NCCc2ccc(Cl)cc2)c(C)o1` here?
A: The inhibition (viability loss, TRAIL sensitization) was -14.9% (inactive).

Q: For `CC(=O)N1Cc2cc(C(=O)NCc3cccc(F)c3)nc(-c3cccc(C4=CCCCC4)c3)c2[C@H]1CCO`, which inhibition (viability loss, TRAIL sensitization) is on record?
A: Its inhibition (viability loss, TRAIL sensitization) is 4.95% (inactive).

Q: For `CSCCC(NC(N)=O)C(=O)N(C)CC(=O)Nc1ccc(C)cc1` (stereo not given), which inhibition (viability loss, TRAIL sensitization) is on record?
A: The inhibition (viability loss, TRAIL sensitization) was -24.9% (inactive).

Q: For `COc1cc(NC(=O)c2[nH]cnc2C(N)=O)cc(C(=O)Nc2cccc(C(F)(F)F)c2)c1`, which inhibition (viability loss, TRAIL sensitization) is on record?
A: The inhibition (viability loss, TRAIL sensitization) was 86% (active).

Q: For `CCCCN(C(=O)C1=NN(c2cc(C)ccc2C)C(=O)CC1)c1c(N)n(CCC)c(=O)[nH]c1=O`, which inhibition (viability loss, TRAIL sensitization) is on record?
A: Its inhibition (viability loss, TRAIL sensitization) is -7.09% (inactive).

Q: Which inhibition (viability loss, TRAIL sensitization) does the source give for `CN(C)N=Nc1ccc2nc[nH]c2c1` here?
A: Its inhibition (viability loss, TRAIL sensitization) is -7.76% (inactive).

Q: With `COc1cccc2cc(/C(C)=N/NC(=O)c3ccco3)oc12` as the compound, how does the inhibition (viability loss, TRAIL sensitization) read?
A: The inhibition (viability loss, TRAIL sensitization) was 4.04% (inactive).

Q: Which inhibition (viability loss, TRAIL sensitization) does the source give for `CC1(C(=O)O)CCC(C(=O)Nc2ccc(Cl)c(Cl)c2)C1(C)C` (stereo not given) here?
A: Its inhibition (viability loss, TRAIL sensitization) is -2.64% (inactive).

Q: For `Cc1noc(C)c1COC(=O)COc1ccc(-c2ccccc2)cc1`, which inhibition (viability loss, TRAIL sensitization) is on record?
A: The inhibition (viability loss, TRAIL sensitization) was -21.6% (inactive).

Q: Which inhibition (viability loss, TRAIL sensitization) does the source give for `Cc1ccccc1C1CC(c2cccs2)=NN1S(C)(=O)=O` (stereo not given) here?
A: The inhibition (viability loss, TRAIL sensitization) was 1.64% (inactive).

Q: With `COc1cccc2c1C(=O)c1c(O)c3c(c(O)c1C2=O)CC(O)(C(C)=NNC(=O)c1ccc(Cl)c(Cl)c1)CC3OC1CC(N)C(O)C(C)O1` (stereo not given) as the compound, how does the inhibition (viability loss, TRAIL sensitization) read?
A: The inhibition (viability loss, TRAIL sensitization) was 55.5% (active).

Q: For `COc1ccc(CCNc2cc(N3CCN(C(=O)c4ccccc4OC)CC3)ccc2[N+](=O)[O-])cc1OC`, which inhibition (viability loss, TRAIL sensitization) is on record?
A: The inhibition (viability loss, TRAIL sensitization) was 39.3% (inactive).

Q: With `CCCn1c(C)cc(C(=O)COC(=O)c2c(C)nn(-c3ccccc3)c2C)c1C` as the compound, how does the inhibition (viability loss, TRAIL sensitization) read?
A: The inhibition (viability loss, TRAIL sensitization) was 1.44% (inactive).

Q: With `O=C(c1ccc(F)cc1)n1c(=S)nc2ccccn21` as the compound, how does the inhibition (viability loss, TRAIL sensitization) read?
A: Its inhibition (viability loss, TRAIL sensitization) is 83% (active).

Q: With `O=C(CN1C(=O)NC2(CCOc3ccccc32)C1=O)Nc1cccc([N+](=O)[O-])c1` (stereo not given) as the compound, how does the inhibition (viability loss, TRAIL sensitization) read?
A: The inhibition (viability loss, TRAIL sensitization) was -2.91% (inactive).

Q: With `Cc1cccc(NC(=O)/C=C/c2ccc3c(c2)OCO3)n1` as the compound, how does the inhibition (viability loss, TRAIL sensitization) read?
A: Its inhibition (viability loss, TRAIL sensitization) is 79.8% (active).

Q: For `COc1cc(NC(=O)Nc2ccc(C)cc2)cc([N+](=O)[O-])c1`, which inhibition (viability loss, TRAIL sensitization) is on record?
A: The inhibition (viability loss, TRAIL sensitization) was 3.5% (inactive).

Q: Which inhibition (viability loss, TRAIL sensitization) does the source give for `CC(=O)Nc1ccc(C(=O)/C=C/c2ccc[nH]2)cc1` here?
A: Its inhibition (viability loss, TRAIL sensitization) is 1.89% (inactive).

Q: With `COc1ccc(OC)c(NC(=O)CSc2nc(N)c(-c3ccccc3)c(=O)[nH]2)c1` as the compound, how does the inhibition (viability loss, TRAIL sensitization) read?
A: Its inhibition (viability loss, TRAIL sensitization) is -16.4% (inactive).

Q: For `Cc1ccc(-c2cc(C(=O)N/N=C/C=C/c3ccccc3)n[nH]2)o1`, which inhibition (viability loss, TRAIL sensitization) is on record?
A: Its inhibition (viability loss, TRAIL sensitization) is 0.486% (inactive).

Q: With `O=[N+]([O-])c1ccc(N=NNc2ccc([N+](=O)[O-])cc2)cc1` as the compound, how does the inhibition (viability loss, TRAIL sensitization) read?
A: The inhibition (viability loss, TRAIL sensitization) was 13.8% (inactive).

Q: For `C#CCNc1ccc(C(=O)OCC)cc1`, which inhibition (viability loss, TRAIL sensitization) is on record?
A: Its inhibition (viability loss, TRAIL sensitization) is 3.56% (inactive).

Q: For `CNC(=O)n1ccc(C(=O)N2CCCCC2)n1`, which inhibition (viability loss, TRAIL sensitization) is on record?
A: Its inhibition (viability loss, TRAIL sensitization) is -8.01% (inactive).

Q: For `CC(C)COc1ccc(C(=O)OCC(=O)NCCC2=CCCCC2)cc1`, which inhibition (viability loss, TRAIL sensitization) is on record?
A: The inhibition (viability loss, TRAIL sensitization) was -6.49% (inactive).

Q: With `COC(=O)C[C@@H]1C=C[C@@H](NS(=O)(=O)c2cccc(OC)c2)[C@@H](CO)O1` as the compound, how does the inhibition (viability loss, TRAIL sensitization) read?
A: Its inhibition (viability loss, TRAIL sensitization) is 4.54% (inactive).

Q: For `CC(=C/c1ccccc1)/C=N/NC(=O)c1cc(C)oc1C`, which inhibition (viability loss, TRAIL sensitization) is on record?
A: Its inhibition (viability loss, TRAIL sensitization) is 54.5% (active).
